PubChem BioAssay AID493078 (National Center for Advancing Translational Sciences (NCATS), 2011)
This is one part of the list. A call without a number means that no potency is given here. Records with an inconclusive call do not appear. The source made the active and inactive calls. Calls follow the shape of the dose curve; as a rule, active = well fitted activation curve with a large enough effect; inconclusive = small, poorly fitted or top-dose-only effect; inactive = flat fitted curve, though single readings scatter.
Also: nearly all actives have a fitted effect of over 75% in size.

These molecules were tested against Thyrotropin-releasing hormone receptor (Homo sapiens) (UniProt P34981) (assay: qHTS for Small Molecule Agonists and Allosteric Enhancers of Human TRH Receptor: Confirmation Screen for Agonists). Settings: TRHR-expressing cells, agonist activation read-out; series mostly up to 46.1 µM.
Sequence of Thyrotropin-releasing hormone receptor (Homo sapiens) (P34981 whole entry, looked up): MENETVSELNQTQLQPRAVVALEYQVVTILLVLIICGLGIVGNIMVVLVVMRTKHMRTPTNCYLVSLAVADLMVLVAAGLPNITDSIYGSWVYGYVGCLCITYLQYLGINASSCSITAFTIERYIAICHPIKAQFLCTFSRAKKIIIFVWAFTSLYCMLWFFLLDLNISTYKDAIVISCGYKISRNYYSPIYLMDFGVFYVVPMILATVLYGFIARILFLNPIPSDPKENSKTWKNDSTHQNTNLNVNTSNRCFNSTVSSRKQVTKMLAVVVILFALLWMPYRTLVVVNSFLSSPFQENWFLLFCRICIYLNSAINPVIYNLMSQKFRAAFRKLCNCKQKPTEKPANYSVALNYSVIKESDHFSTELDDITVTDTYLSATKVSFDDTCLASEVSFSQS
Description: NIH Chemical Genomics Center [NCGC]
NIH Molecular Libraries Probe Centers Network [MLPCN]
Assay Submitter (PI): Marvin Gershengorn
This project aims to identify small drug-like molecules that activate (agonists) the thyrotropin releasing hormone (TRH) receptor (TRHR) or enhance its TRH-stimulated activity (allosteric enhancers). TRHR, a drug-accessible cell surface receptor expressed in specific brain regions, and its ligand TRH have been implicated in several central nervous system disorders, including depression and anxiety. Small molecule TRHR agonists or allosteric enhancers that are metabolically stable and able to cross the blood-brain barrier might serve as probes to elucidate the roles of brain TRH receptors in animal models, and might be valuable as lead compounds for the development of drugs to treat patients with central nervous system disorders.
Upon TRHR-Gq activation in TRHR cells, intracellular calcium is released from stores in the endoplasmic reticulum.
For the HTS assay freshly prepared cells are plated at a density of 2000/well in 3 ul of complete DMEM medium containing 10% serum in 1536-well plates and cultured over night at 37 C in a humidified incubator with 5% CO2. The next day, 2 ul of a no wash calcium dye (ABD Bioquest) was added to the cells and plates were incubated at room temperature for 1 hour. For the assay, assay plates were loaded into the FDSS kinetic plate reader. A 10 cycle (1 second/cycle) baseline measurement is taken and then the FDSS online 1536 pintool delivers 23 nl of compound library (as well as TRH controls) to the plate. The plate is measured for kinetically at 1 cycle/sec for 180 seconds and is considered to be the agonist portion of the assay (eg, compounds which activate a positive calcium response during this portion are flagged as potential agonists). Following the 180 second read, 1 ul of either an EC20 (positive modulation assay) is delivered by an onboard pipette head. Measurements are taken kinetically for an additional 180 seconds.
TRHR FDSS Screening Protocol
1. Reagent, 3 uL 2000 cells/well 1536 TC treated Black plate in media containing 10% FCS
2. Time, 18 hours, 33.5C 5% CO2 (cells grown at 37C)
3. Reagent, 2 uL ABD fluo-8 Ca dye
4. Time, 30 min-1.5hrs hours, Room temp (6 plates/batch)
5. Detector, EX 480/EM 530C, FDSS 10 cycles baseline (1sec/cycle)
6. Compound, 23 nL of stock solution from library
7. Detector, EX 480/EM 530C, FDSS 230 cycles (1sec/cycle) Agonist mode
8. Compound, 1 ul EC20 of TRH made up in HEPES HBSS, 10 nM final
9. Detector, EX 480/EM 530C, FDSS 100 cycles (1sec/cycle) Potentiator mode
For `CC1(C)Cc2c(cnn2-c2cccc(F)c2)C(NC(=O)c2cc[n+]([O-])cc2)C1` (stereo unspecified), the Potency was “inactive”.
